Assay [1] concerns the target Paired box protein Pax-6 (Homo sapiens) (UniProt P26367). The assay can be described thus: ATG_Pax6_CIS: Attagene CIS-FACTORIAL HepG2 Assay for human Paired Box 6 (PAX6) (AID 2282956). The following applies: HepG2 CIS-FACTORIAL PAX6 reporter transcription, RNA readout; actives raise or lower the signal. The procedure, abridged:
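Transient MRTU transfection of HepG2 → compound exposure 24 h → TriZol RNA, oligo(dT) RT → PCR, 6-FAM primer extension, HpaI cut → capillary electrophoresis; activity fitted both directions against DMSO.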

The nature of assay [2]: ATG_PXRE_CIS: Attagene CIS-FACTORIAL HepG2 Assay for human Pregnane X Receptor Element (PXRE) (AID 2282957). The following applies: HepG2 Attagene CIS-FACTORIAL PXRE reporter, mRNA; actives raise or lower the signal. The method, boiled down: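 HepG2 cells transiently transfected with cis-regulated multiple reporter transcription units; endogenous factor activity measured as reporter mRNA 24 h after dosing. RT-PCR, fluorescent primer extension, HpaI digestion, capillary electrophoresis; bidirectional fit versus DMSO baseline.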

Assay [3] can be described thus: ATG_PPRE_CIS: Attagene CIS-FACTORIAL HepG2 Assay for human Peroxisome Proliferator-activated Response Element (PPRE) (AID 2282958). To be noted: HepG2 PPRE cis-element reporter, Attagene transcription factor profiling; actives raise or lower the signal. The procedure, abridged:
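HepG2 cells are transiently transfected with multiplexed cis-promoter reporter units to report endogenous PPAR activity. After 24 h dosing, reporter mRNA is read by RT-PCR and capillary electrophoresis. Fitting is bidirectional against DMSO.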

Assay [4] can be described thus: ATG_RORE_CIS: Attagene CIS-FACTORIAL HepG2 Assay for human RAR-related Orphan Receptor Element (RORE) (AID 2282959). To be noted: HepG2 Attagene cis-factorial RORE reporter, mRNA; actives raise or lower the signal. The procedure, abridged:
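HepG2 cells carrying transiently transfected cis-regulated reporter units; RORE-driven reporter mRNA quantified 24 h post-dosing by RT-PCR, 6-FAM primer extension, HpaI digestion and capillary electrophoresis. Bidirectional fit versus DMSO.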

A short description of assay [5]: ATG_Sox_CIS: Attagene CIS-FACTORIAL HepG2 Assay for human SRY-box transcription factor (SOX) (AID 2282960). To be noted: HepG2 Attagene cis-factorial SOX reporter, mRNA; actives raise or lower the signal. The method, boiled down:
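HepG2 cells transiently transfected with multiple cis-regulated reporter units, then dosed for 24 h. Reporter mRNA quantified by RT-PCR, fluorescent labelling, HpaI digestion and capillary electrophoresis; bidirectional fit versus DMSO.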

Assay [6] addresses Transcription factor Sp1 (Homo sapiens) (UniProt P08047). The assay can be described thus: ATG_Sp1_CIS: Attagene CIS-FACTORIAL HepG2 Assay for human Specificity Protein 1 (Sp1) (AID 2282961). To be noted: HepG2 Sp1 cis-reporter transcription, actives raise or lower the signal. The procedure, abridged:
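HepG2 cells transiently transfected with multiplexed cis-regulated reporter constructs, chemical exposure 24 h. Reporter mRNA quantified by RT-PCR with capillary electrophoresis; bidirectional fit relative to DMSO.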

A short description of assay [7]: ATG_SREBP_CIS: Attagene CIS-FACTORIAL HepG2 Assay for human Sterol Regulatory Element Binding (SREBP) (AID 2282962). To be noted: HepG2 Attagene cis-factorial SREBP reporter, mRNA; actives raise or lower the signal. The method, boiled down:
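Transfected HepG2 (cis-regulated reporter library, endogenous TFs) → compound 24 h → total RNA → oligo(dT) RT → reporter-specific PCR → FAM primer extension, HpaI cut → CE fluorescence. Fit bidirectional vs DMSO.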

The target of assay [8] is Signal transducer and activator of transcription 3 (Homo sapiens) (UniProt P40763). The assay can be described thus: ATG_STAT3_CIS: Attagene CIS-FACTORIAL HepG2 Assay for human Signal Transducer and Activator of Transcription 3 (STAT3) (AID 2282963). To be noted: HepG2, Attagene cis-factorial STAT3 reporter transcription; actives raise or lower the signal. The method, boiled down: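 Transcript-level reporter assay. HepG2 transient MRTU transfection, 24 h exposure, fluorescence detection after RT-PCR and CE; DMSO baseline.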
Signal transducer and activator of transcription 3 (Homo sapiens), sequence (P40763 whole entry, looked up): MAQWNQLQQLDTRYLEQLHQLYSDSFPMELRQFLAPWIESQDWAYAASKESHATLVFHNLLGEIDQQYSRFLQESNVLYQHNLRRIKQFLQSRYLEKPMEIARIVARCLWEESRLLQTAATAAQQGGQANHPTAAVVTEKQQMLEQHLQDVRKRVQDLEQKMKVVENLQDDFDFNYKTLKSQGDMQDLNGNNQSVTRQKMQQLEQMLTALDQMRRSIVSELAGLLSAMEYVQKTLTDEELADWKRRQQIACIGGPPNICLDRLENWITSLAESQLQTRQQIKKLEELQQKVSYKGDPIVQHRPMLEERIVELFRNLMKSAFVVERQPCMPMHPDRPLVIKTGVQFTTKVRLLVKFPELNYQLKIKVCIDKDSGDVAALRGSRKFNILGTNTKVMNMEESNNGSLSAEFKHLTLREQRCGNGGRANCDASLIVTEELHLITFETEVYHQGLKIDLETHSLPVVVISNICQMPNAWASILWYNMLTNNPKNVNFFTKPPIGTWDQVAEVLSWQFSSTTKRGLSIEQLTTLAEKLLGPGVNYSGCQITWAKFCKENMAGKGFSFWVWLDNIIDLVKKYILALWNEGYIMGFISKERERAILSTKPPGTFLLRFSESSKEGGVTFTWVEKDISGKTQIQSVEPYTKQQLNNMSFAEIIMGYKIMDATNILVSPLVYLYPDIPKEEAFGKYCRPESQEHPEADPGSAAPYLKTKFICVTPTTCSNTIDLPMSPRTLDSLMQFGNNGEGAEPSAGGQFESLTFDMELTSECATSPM

Assay [9] in a line: ATG_TCF_b_cat_CIS: Attagene CIS-FACTORIAL HepG2 Assay for human T-Cell-Factor with beta-catenin (TCF/b-cat) (AID 2282965). The following applies: HepG2 TCF/beta-catenin cis-reporter transcription, actives raise or lower the signal. The method, boiled down:
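HepG2 cells transiently transfected with multiple cis-promoter-regulated reporter transcription units, so endogenous transcription factor activity is measured. Reporter mRNA read 24 hours after dosing by RT-PCR, fluorescent labelling and capillary electrophoresis; bidirectional fitting against DMSO.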

Assay [10] is described as follows: ATG_TAL_CIS: Attagene CIS-FACTORIAL HepG2 Assay for human TAL Basal Promoter (AID 2282966).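 Also: background control endpoint measuring basal TAL promoter reporter mRNA not a specific factor.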 To be noted: HepG2 Attagene cis-factorial TAL promoter reporter; actives raise or lower the signal. The procedure, abridged: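 HepG2 cells were transiently transfected with promoter-driven multiplexed reporter units and dosed for 24 h. Reporter mRNA was measured by RT-PCR with capillary electrophoresis fluorescence; bidirectional fits used DMSO as baseline, serving as a background control.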

The nature of assay [11]: ATG_TGFb_CIS: Attagene CIS-FACTORIAL HepG2 Assay for human Transforming Growth Factor (TGF) (AID 2282967). The following applies: HepG2 Attagene CIS TGFb reporter, mRNA transcription; actives raise or lower the signal. The procedure, abridged:
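HepG2 cells transiently transfected with cis-promoter-driven multiple reporter units measure endogenous TF activity; reporter mRNA quantified at 24 h by RT-PCR, FAM labeling, HpaI digestion and capillary electrophoresis. Bidirectional fit vs DMSO.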

The target of assay [12] is X-box-binding protein 1 (Homo sapiens) (UniProt P17861). The assay can be described thus: ATG_Xbp1_CIS: Attagene CIS-FACTORIAL HepG2 Assay for human X-box Binding Protein 1 (XBP1) (AID 2282972). To be noted: HepG2 XBP1 cis-element reporter, Attagene multiplex; actives raise or lower the signal. The method, boiled down:
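HepG2, transient MRTU transfection (cis-promoter driven), 24 h compound exposure. Total RNA → oligo(dT) RT → PCR → 6-FAM labeling → HpaI cut → CE. Bidirectional fit vs DMSO.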

The nature of assay [13]: ATG_M_19_TRANS: Attagene TRANS-FACTORIAL HepG2 Assay for M19 Transcription Factor (Internal Marker) (AID 2282974; active = hit-call score of the fitted dose curve at least 0.9, where 1 is the maximum). The following applies: HepG2 Attagene TRANS-FACTORIAL M19 internal marker reporter. The method, boiled down: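 HepG2 transiently transfected with GAL4-UAS multiplex reporter constructs, exposed 24 h; reporter RNA quantified by RT-PCR, 6-FAM labeling, HpaI digestion and capillary electrophoresis; internal background marker fitted upward versus DMSO.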

A short description of assay [14]: ATG_TA_CIS: Attagene CIS-FACTORIAL HepG2 Assay for human TA Basal Promoter (AID 2282964). The following applies: HepG2 Attagene CIS-factorial TA basal promoter reporter; actives raise or lower the signal. The method, boiled down: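 HepG2 cells transiently transfected with multiple reporter units under cis promoter elements, reporting endogenous transcription factor activity; this endpoint tracks the TA basal promoter as background control. Reporter mRNA after 24 h dosing measured by RT-PCR/capillary electrophoresis; bidirectional fits versus DMSO.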

Assay [15] has as its target Estrogen receptor (Homo sapiens) (UniProt P03372). Nature of the assay: ATG_ERa_TRANS: Attagene TRANS-FACTORIAL HepG2 Assay for human Estrogen Receptor alpha (ERa) (AID 2282970; active = hit-call score of the fitted dose curve at least 0.9, where 1 is the maximum). To be noted: HepG2 Attagene TRANS ERa GAL4 reporter, mRNA. The procedure, abridged:
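HepG2 cells transiently transfected with multiplexed GAL4-UAS reporter units; ERa activity read via exogenous chimeric NR-Gal4 protein. After 24 hour compound exposure, reporter mRNA measured by RT-PCR with 6-FAM labelling and capillary electrophoresis; gain-of-signal fitted relative to DMSO.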

Assay [16] in a line: ATG_GAL4_TRANS: Attagene TRANS-FACTORIAL HepG2 Assay for GAL4 (Internal Marker) (AID 2282976; active = hit-call score of the fitted dose curve at least 0.9, where 1 is the maximum). To be noted: HepG2 Attagene TRANS GAL4 internal marker reporter. The procedure, abridged:
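HepG2 cells transiently transfected with multiplexed GAL4-UAS reporter constructs were dosed for 24 h. Reporter mRNA was measured by RT-PCR, 6-FAM primer extension, HpaI digestion and capillary electrophoresis, and gain of signal was fitted relative to DMSO.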

The nature of assay [17]: ATG_VDRE_CIS: Attagene CIS-FACTORIAL HepG2 Assay for human Vitamin D Receptor Element (VDRE) (AID 2282968). The following applies: HepG2 VDRE cis-reporter transcription, actives raise or lower the signal. The procedure, abridged: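 RT-PCR/CE readout of reporter mRNA; HepG2, transient transfection, 24 h dosing; DMSO baseline; bidirectional analysis.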

Records with an inconclusive call do not appear. Active and inactive are the calls of the source. The calls were made as follows, unless noted: active = hit-call score of the fitted dose curve at least 0.9, where 1 is the maximum; inactive = score below 0.9.

Consider seven compounds from PubChem BioAssay (EPA / NIEHS).

Broadly, the AC50 is the midpoint of the concentration-response curve, whichever way the signal moves.

Paired box protein Pax-6 (Homo sapiens), sequence (P26367 whole entry, looked up): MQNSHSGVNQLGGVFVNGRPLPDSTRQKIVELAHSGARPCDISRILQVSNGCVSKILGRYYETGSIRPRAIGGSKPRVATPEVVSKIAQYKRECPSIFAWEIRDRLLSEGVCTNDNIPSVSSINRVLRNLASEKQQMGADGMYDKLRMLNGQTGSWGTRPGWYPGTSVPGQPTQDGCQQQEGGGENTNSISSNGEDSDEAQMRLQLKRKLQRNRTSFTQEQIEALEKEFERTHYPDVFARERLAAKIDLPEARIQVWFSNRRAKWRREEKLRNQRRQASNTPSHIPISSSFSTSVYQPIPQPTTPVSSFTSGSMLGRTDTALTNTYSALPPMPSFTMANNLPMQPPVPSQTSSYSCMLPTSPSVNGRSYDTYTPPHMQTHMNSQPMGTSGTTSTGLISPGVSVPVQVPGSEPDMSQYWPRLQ
X-box-binding protein 1 (Homo sapiens), sequence (P17861 whole entry, looked up): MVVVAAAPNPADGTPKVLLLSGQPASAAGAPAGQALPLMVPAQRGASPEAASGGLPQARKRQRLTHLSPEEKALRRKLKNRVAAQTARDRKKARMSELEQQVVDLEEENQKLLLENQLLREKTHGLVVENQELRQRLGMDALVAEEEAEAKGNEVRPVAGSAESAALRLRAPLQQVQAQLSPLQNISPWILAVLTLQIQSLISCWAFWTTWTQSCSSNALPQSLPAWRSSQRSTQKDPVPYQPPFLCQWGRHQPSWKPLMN
Transcription factor Sp1 (Homo sapiens), sequence (P08047 whole entry, looked up): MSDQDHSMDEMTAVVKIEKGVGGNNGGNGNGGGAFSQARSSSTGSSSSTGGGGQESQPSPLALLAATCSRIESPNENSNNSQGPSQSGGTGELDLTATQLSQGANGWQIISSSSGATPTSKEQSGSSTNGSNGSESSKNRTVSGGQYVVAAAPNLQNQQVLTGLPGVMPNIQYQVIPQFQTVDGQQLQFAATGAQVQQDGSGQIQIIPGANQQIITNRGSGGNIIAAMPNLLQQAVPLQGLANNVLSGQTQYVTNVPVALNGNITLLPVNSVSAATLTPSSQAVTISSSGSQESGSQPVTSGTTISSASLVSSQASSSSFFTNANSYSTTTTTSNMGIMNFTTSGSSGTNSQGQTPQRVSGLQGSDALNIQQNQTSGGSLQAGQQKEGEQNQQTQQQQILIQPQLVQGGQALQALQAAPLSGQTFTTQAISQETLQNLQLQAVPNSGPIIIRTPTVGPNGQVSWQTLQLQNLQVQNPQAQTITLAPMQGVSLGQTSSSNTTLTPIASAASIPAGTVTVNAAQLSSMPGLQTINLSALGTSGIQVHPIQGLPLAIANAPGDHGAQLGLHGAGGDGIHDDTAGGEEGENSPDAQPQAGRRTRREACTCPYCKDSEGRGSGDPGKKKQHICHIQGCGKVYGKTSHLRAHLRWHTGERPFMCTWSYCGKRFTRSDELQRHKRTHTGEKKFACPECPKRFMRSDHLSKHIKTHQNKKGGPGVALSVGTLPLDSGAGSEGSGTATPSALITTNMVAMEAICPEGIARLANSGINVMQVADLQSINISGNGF
Estrogen receptor (Homo sapiens), sequence (P03372 whole entry, looked up, the tested form may be a part): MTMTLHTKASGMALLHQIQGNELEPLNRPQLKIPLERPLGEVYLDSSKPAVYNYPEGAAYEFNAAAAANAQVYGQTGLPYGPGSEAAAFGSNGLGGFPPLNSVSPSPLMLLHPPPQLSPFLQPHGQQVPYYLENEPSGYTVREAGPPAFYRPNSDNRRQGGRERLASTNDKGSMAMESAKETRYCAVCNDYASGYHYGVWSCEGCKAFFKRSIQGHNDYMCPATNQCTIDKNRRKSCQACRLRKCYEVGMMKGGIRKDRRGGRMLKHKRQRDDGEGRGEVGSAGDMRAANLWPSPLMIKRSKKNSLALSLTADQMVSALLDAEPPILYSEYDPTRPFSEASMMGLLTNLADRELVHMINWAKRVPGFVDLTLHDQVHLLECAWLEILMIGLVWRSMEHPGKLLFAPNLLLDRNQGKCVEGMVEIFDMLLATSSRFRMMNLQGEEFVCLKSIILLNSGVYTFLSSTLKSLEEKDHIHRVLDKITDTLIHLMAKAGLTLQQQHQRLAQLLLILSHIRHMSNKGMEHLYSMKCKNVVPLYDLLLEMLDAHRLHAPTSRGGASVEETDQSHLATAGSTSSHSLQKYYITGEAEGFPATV

Take `CN1Cc2c(N)cccc2C(c2ccccc2)C1` (configuration not stated): the outcome in assay [1], in [3], in [4], in assay [5], in assay [6] and in assay [7] was inactive. Further, the call in assay [8], in assay [9], in assay [10], in assay [11], in [12] and in assay [13] was inactive. The AC50 in assay [2] is 6.9 µM (active).

On to `O=C(O)CCSCCC(=O)O`, for which the result in assay [1], in [3], in assay [4], in [5], in [6] and in assay [7] was inactive. The outcome in assay [8], in assay [14], in assay [9], in assay [10], in assay [15] and in assay [12] was inactive. Also, the result in [13] and in assay [16] was inactive. Further, in assay [2], the AC50 is 54.3 µM (active).

As for `CNCCCC12CCC(c3ccccc31)c1ccccc12`, the values for the half-maximal activity concentration (AC50) in [1], in assay [9] and in assay [17] were 17.4 µM (active), 18.5 µM (active) and 15 µM (active), respectively. In addition, the outcome in [2], in [3], in assay [4], in assay [5], in assay [6] and in [8] was inactive. In addition, the result in [14], in [10] and in assay [15] was inactive.

Regarding `O=C(Oc1ccccc1)c1ccc(O)cc1`, the compound was called inactive in assay [1], in [2], in assay [3], in assay [4], in assay [5] and in assay [7]. In addition, the outcome in assay [8], in assay [14], in [9], in assay [10], in assay [11] and in [12] was inactive. The call in assay [13] and in [16] was inactive. Further, the AC50 in [17] is 159 µM (active).

With `c1ccc2[nH]ccc2c1`, the compound was called inactive in assay [1], in [3], in [4], in assay [5], in [7] and in [8]. The compound was called inactive in assay [14], in assay [9], in assay [10], in assay [11], in assay [17] and in [12]. For the same compound, in [16], the compound was called inactive. The AC50 in assay [2] was 29.9 µM (active).

As to `O=C1CCCCCCCCCCCCCCO1`, the compound was classed as inactive in assay [1], in [2], in assay [3], in assay [4], in [5] and in assay [6]. The call in assay [8], in [14], in [9], in assay [10], in assay [17] and in [12] was inactive. Also, the compound was classed as inactive in assay [13] and in assay [16]. Also, the AC50 in assay [11] is 158 µM (active).

With `C#C[C@]1(O)CC[C@H]2[C@@H]3CCC4=Cc5oncc5C[C@]4(C)[C@H]3CC[C@@]21C`, the AC50 in assay [1] is 20.1 µM (active); in [2], 8.09 µM (active); in assay [5], 61.3 µM (active); in [6], 57.6 µM (active); in assay [14] it was 8.11 µM (active); in [9] it was 22 µM (active). Besides, the values for the AC50 in assay [17] and in [15] were 4.54 µM (active) and 0.412 µM (active), respectively. In addition, the outcome in assay [3], in assay [4], in assay [8], in assay [10] and in [11] was inactive.
